Assay outcomes: PubChem, National Center for Advancing Translational Sciences (NCATS)
Most compounds without a hit are left out; they make up all but 2.4% or so of the library.
D2 PAM-1 – human D2 receptor positive allosteric modulation; DiscoveRx D2 beta-arrestin cells, luminescence, 90 min; 100% = 57 uM dopamine signal; AID 624464; potentiation, % (no concentration beside the values); P14416; 360,000 tested, 0.23% active; in the data active = potentiation above about 50%; inconclusive = mostly about 30% to 49%
Target sequence (P14416 whole entry, looked up): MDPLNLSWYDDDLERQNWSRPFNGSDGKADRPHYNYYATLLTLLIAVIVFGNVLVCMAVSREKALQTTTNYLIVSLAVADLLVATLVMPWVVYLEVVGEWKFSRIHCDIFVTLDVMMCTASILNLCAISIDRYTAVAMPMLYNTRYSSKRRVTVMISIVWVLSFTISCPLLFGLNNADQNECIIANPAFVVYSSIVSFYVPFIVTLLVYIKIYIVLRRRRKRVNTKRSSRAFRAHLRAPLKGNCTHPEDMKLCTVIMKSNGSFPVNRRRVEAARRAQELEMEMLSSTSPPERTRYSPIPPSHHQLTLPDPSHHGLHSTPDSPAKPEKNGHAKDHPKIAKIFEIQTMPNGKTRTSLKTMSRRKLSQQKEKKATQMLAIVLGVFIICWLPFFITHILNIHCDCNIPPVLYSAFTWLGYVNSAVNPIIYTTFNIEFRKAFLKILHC
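D2 cells co-treated with compound plus 50 nM dopamine (EC20) for 90 min at 37 deg C to detect potentiation. Beta-arrestin recruitment was read as enzyme-fragment luminescence after 1 h at ambient temperature. Full response was set by 57 uM dopamine.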
D2 antagonist – antagonizes the human D2 dopamine receptor; P14416; HEK293 TREx D2 cells, calcium flux, dopamine EC80; inhibition, % at 10 µM; 340,000 tested, 2% active; in the data active = inhibition above about 30%; inactive = below that, where a call was filed; note: 0% is about no effect
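Read-out: kinetic calcium fluorescence (1 cycle/s) in inducible HEK293 T-REx D2 cells after an EC80 dopamine addition that followed 180 s compound preincubation. Loss of the dopamine response indicates antagonism.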
D2 ag-1 – D2 dopamine receptor (human) agonism. 340,000 tested, 0.53% active. AID 485358. HEK293 T-REx D2 cells, calcium flux agonist mode. activation, % at 2 µM. P14416;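 active = activation over 3 SD above normal in the single-dose calcium agonist read, cut at about 30% in these data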; note: 0% is about no effect
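Calcium-flux readout, 1 cycle/sec over 180 s following compound pin transfer, in inducible HEK293 Trex D2 cells (force-coupled); dopamine controls included. Positive calcium responses during this window marked compounds as potential agonists.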
D2 ag-2 – agonists of human D2 dopamine receptor (beta-arrestin). AID 624465. activation, % (test concentration not listed). P14416. 360,000 tested, 0.084% active. DiscoveRx PathHunter D2 beta-arrestin, luminescence, 90 min; 100% = 57 uM dopamine signal; in the data active = activation above about 40%; inconclusive = between about 15% and that limit
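DiscoveRx PathHunter D2 beta-arrestin cells (2,100/well) attached overnight, then compound-stimulated 90 min at 37 C in HBSS/10 mM HEPES/0.1% Tween-20 buffer; beta-galactosidase complementation read by luminescence after 1 h at ambient temperature. Dopamine 57 uM final (EC100) as control.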
D2 PAM-2 – D2 dopamine receptor (human) potentiation; P14416; HEK293 T-REx D2, calcium flux, EC20 dopamine potentiation; potentiation, % at 10 µM; 340,000 tested, 0.34% active; AID 485347;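 active = potentiation over 3 SD above the plate norm, cut at about 30% in these data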; note: 0% is about no effect
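Tetracycline-induced HEK293 T-REx cells force-coupled to calcium signalling expressed D2; compounds were pin-added after a 10 s baseline, read kinetically 180 s, then an EC20 dopamine challenge followed with a further 180 s calcium read.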
* hit, by the source's call; u = inconclusive; x = no result shown.

SMILES	D2 PAM-1	D2 antagonist	D2 ag-1	D2 ag-2	D2 PAM-2
COc1ccccc1N1CCN(Cc2cnc3ccc(Cl)cn23)CC1	-9.2	55.2*	-0.6	-3.7	-29.1
CCc1nnc2c(NCc3ccc(F)cc3)nc3ccccc3n12	x	x	0.5	x	-1.5
Cc1cccc(N2C(=O)CSC23C(=O)N(Cc2cccc(C(F)(F)F)c2)c2ccccc23)c1 (stereo not given)	x	x	0.3	x	x
CC(=O)c1cccc(NC(=O)CC2SC(N3CCCCC3)=NC2=O)c1 (stereo not given)	-10.8	45.3*	0.3	0.5	-21.7
CC(=O)OCCNc1nc(-c2ccccc2)nc2ccccc12	0.0	38.0*	1.4	-5.6	-0.6
Cc1cc(Nc2cccc(Br)c2)n2c(nc3ccccc32)c1C#N	x	x	-0.3	x	4.7
COc1ccc(F)cc1S(=O)(=O)NC1CC(C)(C)NC(C)(C)C1	-0.3	-13.6	-0.3	-1.7	34.6*
Cn1nc(C(=O)NNC(=O)COc2ccccc2)c2ccccc2c1=O	-16.0	8.1	-0.4	-0.9	-12.8
O=C(NCCc1ccccc1)C(=O)NCC(c1ccc2c(c1)OCO2)N1CCOCC1 (stereo not given)	x	x	x	x	-1.9
Cc1cccc(NC(=S)NC2CC3CCC(C2)N3Cc2ccco2)c1C (stereo not given)	-22.3	36.1*	0.6	-1.0	-19.4
Cc1cc(C)c(NC(=O)C2CCCN(C(=O)c3cnn(-c4ccccc4)c3-n3cccc3)C2)c(C)c1 (stereo not given)	x	x	x	x	0.3
CC1Sc2ccc(S(=O)(=O)N3CCC(C(=O)Nc4cccc(Cl)c4)CC3)cc2NC1=O (stereo not given)	-37.3	69.5*	0.8	2.5	-22.0
Cc1coc2c(C)c3oc(=O)c(CCC(=O)N4CCC(C(=O)NCCCC(=O)O)(c5ccccc5)CC4)c(C)c3cc12	-7.5	-3.0	0.0	1.3	41.4*
CCOC(=O)c1sc2nc(CSc3ccccc3)nc(N3CCCN(C)CC3)c2c1C	-0.6	53.2*	0.1	-1.5	-27.0
C(=Nc1ccc(Nc2ccccc2)cc1)c1ccc2ccccc2c1	52.0*	-8.8	-0.4	10.4	-6.6
Cc1cccc(NC(=S)NC2CCN(Cc3ccccc3)CC2)c1C	-25.8	93.9*	0.7	-0.6	-25.1
O=C(O)c1nn2cc(CCO)cnc2c1Cl	-5.3	-6.2	1.0	0.7	33.5*
CCOc1ccccc1NS(=O)(=O)c1ccc2c(c1)CC(C)N2C(=O)C1CC1 (stereo not given)	x	x	-2.0	x	3.6
Cc1ccc(-c2nc(SCCOc3ccccc3C)n3[nH]c(=O)cc3n2)cc1	x	x	1.3	x	6.0
Cn1c(CN2CCCCC2)nc2cc(NC(=O)c3ccccc3)ccc21	-2.6	36.1*	33.9*	u	-20.8
Cc1ccc(OCC(=O)Nc2ccc(O)c(-c3nc4ccccc4o3)c2)cc1	-11.2	-0.1	0.5	0.7	32.1*
COc1ccc(CN2CCC(C(=O)N(C)CCc3ccc(OC)c(OC)c3)CC2)c(OC)c1	-19.2	-10.6	0.0	2.0	30.9*
CCN(c1ccccc1)c1nnc(NC(=O)Nc2ccc(C)cc2)s1	x	x	-0.5	x	12.7
CSCCC(NC(=O)c1ccco1)C(=O)N1CCN(C(c2ccccc2)c2ccccc2)CC1 (stereo not given)	-7.6	34.4*	-0.6	-1.3	10.9
COc1ccc(Cl)cc1NC(=O)CN(C)C(=O)c1cc2c(F)cccc2s1	-8.3	30.9*	0.7	5.8	-12.3
SMILES	D2 PAM-1	D2 antagonist	D2 ag-1	D2 ag-2	D2 PAM-2
O=C(O)c1ccc2noc(-c3ccccc3)c2c1	-4.0	-11.0	0.5	3.0	1.5
CCS(=O)(=O)Nc1ccc2[nH]c(=O)[nH]c2c1	1.0	32.8*	3.3	-5.0	-7.2
COc1ccc(-n2c(=O)c3c(c4cc(OC)ccc4n3C)n(CC(=O)N3CCCC3)c2=O)cc1	x	x	0.2	x	6.1
COc1cc2c(cc1OC)CN(C(=O)CSc1ccc(F)cc1)CC2	5.7	61.3*	0.3	-0.9	-15.1
COc1ccccc1N1CCN(S(=O)(=O)c2c(C)[nH]c(C)c2C(=O)N2CCCC2)CC1	-10.0	30.7*	0.2	-2.0	27.4
COc1cc2c(C#CCCO)c(-c3ccsc3)oc(=O)c2cc1OC	3.6	x	x	3.0	x
Cc1ccc(S(=O)(=O)N2CCCc3cc(NC(=O)c4ccc(C(F)(F)F)cc4)ccc32)cc1	x	x	1.7	x	-3.2
Cc1ccc(-n2c(SCCC(C)C)nc3sc4c(c3c2=O)CC(C)(C)OC4)cc1	x	x	2.5	x	-8.3
NC(=O)C1CC(=O)N(c2ccc(OCc3ccc([N+](=O)[O-])cc3)cc2)C1 (stereo not given)	1.5	-12.2	-0.3	8.5	3.6
CCOc1ccccc1C(=O)N(Cc1ccc(N(C)C)cc1)Cc1ccco1	x	x	0.5	x	-3.5
Cn1c(CSCc2ccc(Cl)c(Cl)c2)nnc1SCC(=O)Nc1nccs1	69.6*	-11.1	0.2	u	10.5
Cc1noc(C(=O)Nc2ccc3c(c2)OCO3)c1Cl	-5.4	54.4*	-0.3	-1.4	-16.4
CCCc1nnc(NC(=O)CCS(=O)(=O)c2ccccc2)s1	-4.0	-16.0	0.2	-0.4	31.6*
CN(C)CCNC(=O)C(=O)c1c(-c2ccccc2)cc2ccccn12	-15.9	10.0	0.0	-1.2	4.5
COCCSc1ccccc1C(=O)Nc1ccc(Cl)cc1	-17.5	57.7*	0.2	0.7	-5.5
Cc1ccc(-c2noc(CNC(=O)c3ccc(C)c(Cl)c3)n2)cc1	x	x	0.4	x	-15.3
O=C1C2C3C=CC(C3)C2C(=O)N1c1ccccc1 (stereo not given)	-8.3	x	x	-2.7	x
C#CCSc1nccc(-c2nn(-c3ccc(C)cc3)ccc2=O)n1	-32.1	32.3*	0.5	-4.2	-18.3
O=C(CN1C(=O)CCSc2ccccc21)Nc1ccc(C(F)(F)F)cc1	x	x	x	x	-1.8
O=C(c1cc2ccccc2[nH]1)N(Cc1cccnc1)CC1CCCN(C2CCCCC2)C1 (stereo not given)	-26.4	38.8*	0.5	0.1	-12.4
CCN(CC)c1cc2c(cc1F)c(=O)c(S(=O)(=O)c1ccccc1)cn2Cc1ccccc1	x	x	1.0	x	-6.4
CCn1nc(NC(=O)c2ccncc2)c2cc3ccc(C)cc3nc21	12.8	-6.6	0.0	5.3	5.0
CCc1ccc(N2CC(C(=O)OCc3csc(CC(=O)Nc4ccccc4C)n3)CC2=O)cc1 (stereo not given)	-2.9	-5.3	0.7	-4.5	55.7*
O=CC1=C(N2CCOCC2)/C(=C\c2ccccc2)CC1	-2.6	6.5	0.3	-3.2	32.6*
COc1ccc(C(CNC(=O)COc2ccccc2C)N2CCCCC2)cc1 (stereo not given)	-30.2	14.2	0.1	-2.6	-25.0
Cc1nn(-c2ccccc2)c2nc(C3CC3)cc(C(=O)Nc3cccc(F)c3)c12	x	x	1.4	x	-3.6
